Whole data set: some 68,000 sequences, median “fluorescence intensity (a.u.)” near 9,100, cut for the highest 2% near 16,000. The sample as a whole holds a higher share of the highest values than the screen did.

OsWRKY34, sequence (Q0JBA9 entry or part of it): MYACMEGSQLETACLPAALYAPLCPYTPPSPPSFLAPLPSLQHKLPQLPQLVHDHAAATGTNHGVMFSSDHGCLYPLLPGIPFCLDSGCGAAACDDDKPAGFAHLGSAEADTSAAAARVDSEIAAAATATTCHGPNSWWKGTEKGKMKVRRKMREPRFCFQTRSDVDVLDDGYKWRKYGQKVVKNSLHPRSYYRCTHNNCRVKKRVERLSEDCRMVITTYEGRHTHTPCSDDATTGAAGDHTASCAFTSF

The target of the assay is OsWRKY34 (Oryza sativa, UniProt Q0JBA9 1-250). Briefly: protein-binding microarray (RPBM); PBS, 2% BSA, 51.3 ng/ul salmon testes DNA, 50 uM zinc acetate, 200 nM TF, 25 C, 1 h; high values mean tight binding. The note with it: protein: recombinant; tags: N-terminal polyhistidine and DsRed monomer fusion (pET32a); label: CyDye5-dUTP incorporated in the synthesized complementary strand; 3' TTTTT single-stranded linker to array surface; dsDNA, one strand shown. A digest of the protocol:
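Binding signal is defined as the fluorescence intensity of each feature in arbitrary units, read on an Axon 4000B scanner. Transcription factors with N-terminal polyhistidine and DsRed fusions came from E. coli BL21-CodonPlus and were purified on Ni–NTA. They were incubated at 200 nM for 1 h at 25 °C on a custom Agilent array that had been made double-stranded with Cy5-dUTP, with 50 µM zinc acetate present, and the array was washed.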
As to “ATTAATTTCGCTTGCTAACACGAGTTTAATCTGCCAATTTCGGAGTCACCTAGTGCAG”, the binding signal is 10000 fluorescence intensity (a.u.). As for “TGGCGCGTGGGAGGGTCAGCCTAGGGCGTCGGAGGGGCGGCGGAGTCACCTAGTGCAG”, the figure is 13400 fluorescence intensity (a.u.); as for “AACCAAACAACCGTTGTCTTGGCACAGCTGTCGCAACCTGCGGAGTCACCTAGTGCAG”, 8200 fluorescence intensity (a.u.); as for “GTCTTATTGTGGTTGGGAGTTTAACGGTGTACCGAAGAAACGGAGTCACCTAGTGCAG”, 8780 fluorescence intensity (a.u.). As for “GCAGTTTCAGTGTGTGTTTGGTTGCAAGTTGTTGCATCTGCGGAGTCACCTAGTGCAG”, the figure is 8410 fluorescence intensity (a.u.); as for “ACTAGTGAAGTGTTGCCCGTTGGGTTTGGTGGAGTTTGAACGGAGTCACCTAGTGCAG”, 8200 fluorescence intensity (a.u.). As for “ACCTTCTTACCCACTCCACCCACTGACAACGTTGGCCACCCGGAGTCACCTAGTGCAG”, the figure is 9360 fluorescence intensity (a.u.); as for “GAGGACTGGGGAGGGCGGGGAGAGGGGAGGGCGTCGCGTGCGGAGTCACCTAGTGCAG”, 24500 fluorescence intensity (a.u.); as for “CCCTCTATAAATGGTTCCTATCACAACCACAAACACCACACGGAGTCACCTAGTGCAG”, 8240 fluorescence intensity (a.u.). Consider “TTTCTTGATTAGGGTTTGAATTCATATTACTAACTTTCCTCGGAGTCACCTAGTGCAG”, for which the binding signal is 8450 fluorescence intensity (a.u.).

As for “TCAGTTTTTGTTTGCAATGTTTGACCACTCGTCTTATTCACGGAGTCACCTAGTGCAG”, the binding signal was 18500 fluorescence intensity (a.u.). With “ACCGTCGTCAGCAACGCCGCTACTGCCACTGCAATTGCCGCGGAGTCACCTAGTGCAG” the figure was 8320 fluorescence intensity (a.u.); with “GTGACCCAACATTCAGATTCATCTTTTTTTTTCACCTTCTCGGAGTCACCTAGTGCAG”, 11300 fluorescence intensity (a.u.). With “AAAGCCTGTGGCCACATCTTATCTTTTCCATCCTTTGCATCGGAGTCACCTAGTGCAG” the figure was 8040 fluorescence intensity (a.u.); with “GTCGCCGCCTCCTCCTCTCCATCTCCGCTGCTATTATTGCCGGAGTCACCTAGTGCAG”, 12900 fluorescence intensity (a.u.); with “TCATTTGTCATCCATAAGTTTATATTTTGTACTTTTAGTTCGGAGTCACCTAGTGCAG”, 8550 fluorescence intensity (a.u.). For “GATGAGTGGTGATTGGTGAAGATATCTGGTGGTTTTGGGACGGAGTCACCTAGTGCAG”, the binding signal was 8630 fluorescence intensity (a.u.).

As for “TGTTCTTGTTTGTGTTTTCTTCTTCGTCTCCGGCGACGGCCGGAGTCACCTAGTGCAG”, the binding signal was 10000 fluorescence intensity (a.u.). With “ACAAACCCGACCTTGAACTCGAAACAGGCGCACATCCCACCGGAGTCACCTAGTGCAG” the figure was 8560 fluorescence intensity (a.u.); with “GCGATGTCGGTGTGTGGGTGGTGGTATATTTTTCCTTTTTCGGAGTCACCTAGTGCAG”, 18000 fluorescence intensity (a.u.); with “CGAGCTGCTGATGGCCCCTATGCCACATCTACTATGCATGCGGAGTCACCTAGTGCAG”, 17100 fluorescence intensity (a.u.). As for “TCTTCGGCCTCTCCGCCTCCGCCATTGACAGCGTTGACCACGGAGTCACCTAGTGCAG”, the figure is 18300 fluorescence intensity (a.u.); as for “GGGTTTTTGGTTTTGGTTTTGATTTTGATTTTGATTTTGACGGAGTCACCTAGTGCAG”, 16400 fluorescence intensity (a.u.). As for “ATTCTGATTGGGTGTGGTTGGTTTGATTTTCTGTTAAGCACGGAGTCACCTAGTGCAG”, the figure is 11700 fluorescence intensity (a.u.). “AACTATTTTTTTATGGGTTTGTTGTGTAGATCATGTAGCACGGAGTCACCTAGTGCAG”: the binding signal is 11100 fluorescence intensity (a.u.). With “CTAACATTCCCTATGCGGAAACACACACATTCATGCACACCGGAGTCACCTAGTGCAG” the figure was 8860 fluorescence intensity (a.u.); with “ATTATCCTGATCAAAATTCCCGCAATTCCTTAACACATGTCGGAGTCACCTAGTGCAG”, 10200 fluorescence intensity (a.u.). With “ACTGTGAATGTGTGACTAAATGGGCCGAGCCCAACTACTACGGAGTCACCTAGTGCAG” the figure was 9860 fluorescence intensity (a.u.); with “ACAATTCACAAACGAACCTCTGCTGTTAGCCGCCTCTTTCCGGAGTCACCTAGTGCAG”, 8190 fluorescence intensity (a.u.). As for “ACACCATTGACTTTTTAATATGTGTTTGACCATTCGTCTTCGGAGTCACCTAGTGCAG”, the binding signal is 19200 fluorescence intensity (a.u.). As for “TGCATTGACCAGGTCAACGGGAGAGGGAGGGGCAAAATCGCGGAGTCACCTAGTGCAG”, the figure is 19600 fluorescence intensity (a.u.); as for “CCAACTCCGAACGCCTCTTCTTCTCCTCACCGCCGCCGAACGGAGTCACCTAGTGCAG”, 9650 fluorescence intensity (a.u.). As for “TTTCATGTCGCTCCTTGTCGTTGCTGCTCTTTGGGTGCAACGGAGTCACCTAGTGCAG”, the figure is 11100 fluorescence intensity (a.u.).

Regarding “CCAGTTTGTATCTCATGTATTGGGCCTCGAAATCTGGTATCGGAGTCACCTAGTGCAG”, the binding signal was 12200 fluorescence intensity (a.u.). Turning to “GTTCTCGGTGTGTACTTGGTCCATCAGTCTCTTCAGATCTCGGAGTCACCTAGTGCAG”, the binding signal is 8120 fluorescence intensity (a.u.). As for “TTATGGTTGTTTTCTTCGGTTCTTTGTTTTTTTAAAAAAACGGAGTCACCTAGTGCAG”, the binding signal was 11600 fluorescence intensity (a.u.). For the sequence “TTCTTTCCGTTGTGCTTGCTGCTTTTCTCTACTACCTTTTCGGAGTCACCTAGTGCAG”, the binding signal is 9900 fluorescence intensity (a.u.).

“CGTCTTAGTTACCCTTCTACTCCTATCGCTCGATCGCCTCCGGAGTCACCTAGTGCAG”: the binding signal is 8380 fluorescence intensity (a.u.).

Take “GGGGAGGCGGGGTGGCGGGAGGGAAGGCGGCGGCGGCGCCCGGAGTCACCTAGTGCAG”: the binding signal was 12700 fluorescence intensity (a.u.).

“GGGGAGGAGGAGGAGGAGGGTAGGGATGGGGAAGAGGAGTCGGAGTCACCTAGTGCAG”: the binding signal was 8020 fluorescence intensity (a.u.). With “GGCTCCAAATCATCTGCCTTCATTGTCAGGCTTCAGTAATCGGAGTCACCTAGTGCAG” the figure was 10400 fluorescence intensity (a.u.); with “CCTAGTCGGCTTCGCCTCCGCTTCCTCGTCTCGTCTCCCTCGGAGTCACCTAGTGCAG”, 8160 fluorescence intensity (a.u.).

For the origin of these results see article PMC7819943, “Rice protein-binding microarrays: a tool to detect cis-acting elements near promoter regions in rice”.
